Values joined by “and” are separate entries in the source; they are usually repeats but may differ in a detail not shown here. Equal values may be shown once. ± gives the standard deviation of the averaged measurements.
What was measured:
Details in all cases: concentration: 10 µM; 24 h
TDF [1] = experiment: H1.0 immunofluorescence intensity relative to DMSO (% of DMSO); higher = stronger H1.0 induction, active = 120 or more
In short: (§1)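 Compounds were applied at 10 µM for 24 h at 37 °C, in triplicate, to HCC1569 and TDF cells. The cells were then fixed and stained for H1.0, and nuclei were counterstained with DAPI. Nuclear H1.0 intensity or cell number is reported relative to the plate control as a percent, taking the median of replicates. Smoothing for positional effects was applied to HCC1569 values only.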

HCC1569 [2] = experiment: H1.0 immunofluorescence intensity relative to DMSO (% of DMSO); higher = stronger H1.0 induction, active = 140 or more
In short: as §1

HCC1569 [3] = experiment: cell number relative to DMSO (% of DMSO); higher = more cells (less growth inhibition / toxicity)
In short: as §1

TDF [4] = experiment: as above
In short: as §1
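For H1.0 immunofluorescence intensity relative to DMSO in this document: TDF is a line of transformed human dermal fibroblasts of mesenchymal origin.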
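For cell number relative to DMSO in this document: TDF denotes transformed human dermal fibroblasts of mesenchymal origin.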

Row | SMILES | H1.0 immunofluorescence intensity (TDF [1]) | H1.0 immunofluorescence intensity (HCC1569 [2]) | cell number (HCC1569 [3]) | cell number (TDF [4])
1 | N#Cc1ccc2c(c1)CCN(CCC1CCC(NC(=O)c3ccnc4ccccc34)CC1)C2 (stereo not drawn) | 90.6 (inactive) | 158 (active) |  | 
2 | C[n+]1cc2c3c(ccc2c2ccc4cc5c(cc4c21)OCO5)OCO3.[Cl-] [Sanguinarine chloride] |  | 178 (active) | 15.1 | 0.53
3 | CC(=O)C1(O)Cc2c(O)c3c(c(O)c2C(OC2CC(N)C(O)C(C)O2)C1)C(=O)c1ccccc1C3=O (stereo not drawn) [Idarubicin] |  | 584 (active) | 49.1 ± 12 | 5.14 ± 3
4 | Cc1[nH]nc2ccc(-c3cncc(OCC(N)Cc4ccccc4)c3)cc12 (stereo not drawn) |  | 92 (inactive) | 58.8 | 2.19
5 | CCC(C)(C)C(=O)OC1CC(C)C=C2C=CC(C)C(CCC3CC(O)CC(=O)O3)C21 (stereo not drawn) [Simvastatin] | 120 (inactive) | 106 (inactive) |  | 
6 | Clc1ccc(N/N=C(\c2ccccc2)c2ccccn2)nc1 |  | 111 (inactive) | 73.1 | 1.54
7 | CCN(CC)CCCC(C)Nc1c2ccc(Cl)cc2nc2ccc(OC)cc12.Cl.Cl (stereo not drawn) [Quinacrine dihydrochloride] |  | 133 (inactive) | 67.6 | 4.99
8 | O=C(O)C1=CC(O)C(O)C(O)C1 (stereo not drawn) [Shikimic acid] | 97.5 (inactive) | 100 (inactive) |  | 
9 | O=C(NC1=CNNC1=C1N=c2ccc(CN3CCOCC3)cc2=N1)NC1CC1 |  | 58.9 (inactive) | 23.5 | 2.95
10 | Cc1c(C(=O)NN2CCCCC2)nn(-c2ccc(Cl)cc2Cl)c1-c1ccc(I)cc1 | 92 (inactive) | 96.5 (inactive) |  | 
11 | Cc1cc(Nc2ccc(NC(=O)c3ccc(Nc4ccnc5ccccc45)cc3)cc2)nc(N)n1 |  | 83.8 (inactive) | 13.5 | 0.96
12 | c1cc(-c2cnn3cc(-c4ccc(N5CCNCC5)cc4)cnc23)c2cccnc2c1 |  | 100 (inactive) | 22.7 | 0.96
13 | CCCCC1(C2CCCC2)Cc2cc(OCC(=O)O)c(Cl)c(Cl)c2C1=O (stereo not drawn) [R(+)-Butylindazone] | 86.7 (inactive) | 91.3 (inactive) | 98.8 | 107
14 | CC1(C)C(C(=O)O)N2C(=O)CC2S1(=O)=O (stereo not drawn) [Sulbactam] | 95.9 (inactive) | 108 (inactive) |  | 
15 | CN(C)CCCN1c2ccccc2Sc2ccc(C(F)(F)F)cc21.Cl [Triflupromazine hydrochloride] | 110 (inactive) | 113 (inactive) |  | 
16 | NC(=O)Nc1cc(-c2cccc(F)c2)sc1C(=O)NC1CCCNC1 (stereo not drawn) |  | 60.3 (inactive) | 19.9 | 1.8
17 | C=CC(=O)N1C/C(=C\c2ccc([N+](=O)[O-])cc2)C(=O)/C(=C/c2ccc([N+](=O)[O-])cc2)C1 [1-acryloyl-3,5-bis((E)-4-nitrobenzylidene)piperidin-4-one] |  | 145 (active) | 17.5 | 0.39

Row | SMILES | H1.0 immunofluorescence intensity (TDF [1]) | H1.0 immunofluorescence intensity (HCC1569 [2]) | cell number (HCC1569 [3]) | cell number (TDF [4])
18 | S=C([S-])N1CCCC1.[NH4+] [Ammonium pyrrolidinedithiocarbamate] |  | 126 (inactive) | 87.9 | 1.9
19 | COc1ccc(CCN(C)CCCC(C#N)(c2ccc(OC)c(OC)c2)C(C)C)cc1OC.Cl (racemic) | 99.2 (inactive) | 95.5 (inactive) |  | 
20 | CCCCCCCCCCCCCCCCCCOCC(COP(=O)([O-])OCC[N+](C)(C)C)OC (stereo not drawn) | 225 (active) and 85.1 (inactive) | 162 (active) and 103 (inactive) | 51.3 and 99.9 | 
21 | NC(=O)c1cnccn1 [Pyrazinecarboxamide] | 94.2 (inactive) | 110 (inactive) | 102 | 106
22 | COc1ccc(Cn2cc(C(=O)O)c(=O)c3ccccc32)cc1 | 98.8 (inactive) | 116 (inactive) |  | 
23 | Cc1ccccc1N(C)C(=O)c1ccc(S(=O)c2nccs2)c([N+](=O)[O-])c1 (stereo not drawn) |  | 131 (inactive) | 9.73 | 4.15
24 | O=C(c1ccc(Nc2nccc(-c3cc4ccccc4s3)n2)cc1)N1CCC(N2CCCC2)CC1 |  | 174 (active) | 61.6 | 3.45
25 | C[C@H](C(=O)O)c1cccc(C(=O)c2ccccc2)c1 [(S)-(+)-Ketoprofen] | 99 (inactive) | 100 (inactive) |  | 
26 | Nc1ccc(-c2cccc3c(=O)cc(N4CCOCC4)oc23)cc1 | 82.5 (inactive) | 156 (active) | 78.1 | 99.3
27 | Nc1ncnc2c1nc(N)n2[C@@H]1O[C@H](CO)[C@@H](O)[C@H]1O |  | 76.3 (inactive) | 25.5 | 2.02
28 | CCOC(=O)C(C)(C)Oc1ccc(Cl)cc1 [Clofibrate] | 99.5 (inactive) | 94.7 (inactive) | 102 ± 2.9 | 99.8 ± 6.2
29 | O=S(=O)(NCc1cccc2ccccc12)c1cc(Cl)c(Oc2cccc(N3CCNCC3)c2)s1 |  | 122 (inactive) | 8.55 | 0.28
30 | CCN(CC)CCCC(C)Nc1cc(/C=C/c2ccccc2Cl)nc2cc(Cl)ccc12 (stereo not drawn) |  | 102 (inactive) | 6.31 | 1.01
31 | COc1ccc(CN(CCN(C)C)c2ccccn2)cc1.O=C(O)C=CC(=O)O [Mepyramine maleate] | 92.3 (inactive) | 100 (inactive) | 106 | 94.8
32 | CCOC(=O)N1CCC(=C2c3ccc(Cl)cc3CCc3cccnc32)CC1 [Loratadine] | 98.3 (inactive) | 103 (inactive) |  | 
33 | CCOP(=O)(OCC)C(=Cc1cc(C(C)(C)C)c(O)c(C(C)(C)C)c1)P(=O)(OCC)OCC | 93.9 (inactive) | 124 (inactive) | 90.7 | 101
34 | CCN(CC)CCNC(=O)c1c(C)[nH]c(C=C2C(=O)Nc3ccc(Cl)cc32)c1C |  | 213 (active) | 22.9 | 1.9
